Assay results reported in the supplement of paper PMC13380429.

System: Vero E6 infected with SARS-CoV-2
Assay: inhibition of SARS-CoV-2 cytopathic effect; higher = more antiviral protection, active = above 15
Conditions: 48 h

Measured: inhibition of SARS-CoV-2 cytopathic effect

O=C(NCCCN1CCCCCC1)C(c1ccccc1)C1CCCCC1 (stereo not given)
inactive: 1 nM -0.49% | 8.33 nM 0.99% | 100 nM 0.31% | 833.33 nM -2.41% | 10000 nM -8.06%

CNC(=O)CN(CCN(CCN(CC(=O)[O-])CC(=O)NC)CC(=O)[O-])CC(=O)[O-].[Gd+3] [gadodiamide]
inactive: 1 nM -0.88% | 8.33 nM -0.45% | 100 nM -3.37% | 833.33 nM -0.21% | 10000 nM 1.36%

CCCCCCCCCCCCCCCC(=O)OC[C@H](O)[C@H]1OC(=O)C(O)=C1O [L-ascorbyl-6-palmitate]
inactive: 1 nM 2.02% | 8.33 nM 0.04% | 100 nM 0.01% | 833.33 nM 0.96% | 10000 nM -0.63%

CNC(C)(C)Cc1ccccc1 [mephentermine]
inactive: 1 nM -6.95% | 8.33 nM -4.1% | 100 nM -6.2% | 833.33 nM -3.76% | 10000 nM 2.65%

COc1cc(C(=S)N2CCOCC2)cc(OC)c1OC [sulmetozine]
inactive: 1 nM -6.81% | 8.33 nM -0.82% | 100 nM 1.75% | 833.33 nM -0.02% | 10000 nM 2.55%

CC(=O)c1ccc2c(c1)N(CCCN1CCN(CCO)CC1)c1ccccc1S2 [acetophenazine]
inactive: 1 nM 1.65% | 8.33 nM 1.77% | 100 nM 2.3% | 833.33 nM 2.47% | 10000 nM 2.15%

Nc1ncnc(Nc2ccc(Cl)cc2)n1 [chlorazanil]
inactive: 1 nM 0.82% | 8.33 nM -0.51% | 100 nM -1.09% | 833.33 nM -1.03% | 10000 nM -2.14%

CSC[C@H](N)C(=O)O [S-methylcysteine]
inactive: 1 nM 4.21% | 8.33 nM 3.63% | 100 nM 1.96% | 833.33 nM -0.82% | 10000 nM 0.31%

CN1CCC(OC(c2ccccc2)c2ccccc2)CC1 [diphenylpyraline]
inactive: 1 nM 0.97% | 8.33 nM 0% | 100 nM 0% | 833.33 nM 0.39% | 10000 nM -1.64%

O[C@H]1[C@H]2[C@H](O)CCCN2C[C@H]1O [swainsonine]
inactive: 1 nM -4.09% | 8.33 nM 2.85% | 100 nM 1.87% | 833.33 nM -1.43% | 10000 nM -5.03%

C=CC[C@]1(O)CC[C@H]2[C@@H]3CCC4=CC(=O)CCC4=C3C=C[C@@]21C [altrenogest]
inactive: 1 nM -0.68% | 8.33 nM -1.12% | 100 nM -0.94% | 833.33 nM 0.13% | 10000 nM 4.81%

O=C(c1ccc(F)cc1)N1CCC[C@H](c2nc(-c3ccc(F)cc3)no2)C1
inactive: 1 nM -1.67% | 8.33 nM -0.59% | 100 nM -0.85% | 833.33 nM 0.74% | 10000 nM 2.44%

C[C@@H](c1ccc2nccn2c1)n1nnc2ncc(-c3cnn(C)c3)nc21 [savolitinib]
inactive: 1 nM 0.39% | 8.33 nM -0.4% | 100 nM -0.3% | 833.33 nM 0.87% | 10000 nM 1.9%

COCC1(CO)C(=O)C2CCN1CC2 (stereo not given)
inactive: 1 nM -1.69% | 8.33 nM -1.26% | 100 nM -0.44% | 833.33 nM -0.13% | 10000 nM 4.84%

Cc1c(Cl)cccc1Nc1ccccc1C(=O)O [tolfenamic-acid]
inactive: 1 nM -1.57% | 8.33 nM -0.57% | 100 nM 1.25% | 833.33 nM 0.34% | 10000 nM -0.7%

CCOc1ccc(Cc2cc([C@@H]3O[C@H](SC)[C@@H](O)[C@H](O)[C@H]3O)ccc2Cl)cc1 [sotagliflozin]
inactive: 1 nM -0.94% | 8.33 nM -2.52% | 100 nM -1.14% | 833.33 nM -3.56% | 10000 nM -3.65%

CCCC[C@@]1(C2CCCC2)Cc2cc(OCCCC(=O)O)c(Cl)c(Cl)c2C1=O
inactive: 1 nM 2.56% | 8.33 nM 0.21% | 100 nM 0.81% | 833.33 nM 2.21% | 10000 nM 2.61%

CC[C@@]1(O)C(=O)OCc2c1cc1n(c2=O)Cc2cc3ccccc3nc2-1 [camptothecin]
inactive: 1 nM -1.27% | 8.33 nM 1.92% | 100 nM -1.93% | 833.33 nM -11.9% | 10000 nM -20.7%

CC(C)(C)Nc1nc(Nc2ccc(C(N)=O)cc2)cc(N)c1C#N
inactive: 1 nM -1.51% | 8.33 nM -2.29% | 100 nM -0.39% | 833.33 nM -2.89% | 10000 nM -1.36%

CC(C)c1cc(C(=O)N2Cc3ccc(CN4CCN(C)CC4)cc3C2)c(O)cc1O
inactive: 1 nM -1.87% | 8.33 nM -3.96% | 100 nM -5.27% | 833.33 nM -1.1% | 10000 nM 0.31%

CCOc1cc2ncc(C#N)c(Nc3ccc(OCc4cccc(F)c4)c(Cl)c3)c2cc1NC(=O)/C=C/CN(C)C
inactive: 1 nM -1.73% | 8.33 nM -3.51% | 100 nM -7.95% | 833.33 nM -12% | 10000 nM -22%

CC(C)(C)c1cc(NC(=O)Nc2ccc(-c3cn4c(n3)sc3cc(OCCN5CCOCC5)ccc34)cc2)no1 [quizartinib]
inactive: 1 nM -1.91% | 8.33 nM -0.28% | 100 nM 0.83% | 833.33 nM -4.72% | 10000 nM -4.89%

CCOC(=O)[C@H](CCc1ccccc1)N[C@@H](C)C(=O)N1CCC[C@H]1C(=O)O [enalapril]
inactive: 1 nM -1.51% | 8.33 nM -1.35% | 100 nM -0.07% | 833.33 nM 2.42% | 10000 nM 0.52%

C[C@]12C=CC(=O)C=C1CC[C@@H]1[C@@H]2C(=O)C[C@@]2(C)[C@H]1CC[C@]2(O)C(=O)CO [prednisone]
inactive: 1 nM -1.14% | 8.33 nM -0.26% | 100 nM -3.03% | 833.33 nM -1.05% | 10000 nM 1.02%

CCC(=O)N1CCOc2c(cc(-c3ccc(OC)c(OC)c3)cc2OC[C@H]2CCCN(C)C2)C1
inactive: 1 nM 1.79% | 8.33 nM 8.72% | 100 nM 0.95% | 833.33 nM 1.75% | 10000 nM 0.51%

CC(C)C[C@H](NC(=O)[C@@H](COC(C)(C)C)NC(=O)[C@H](Cc1ccc(O)cc1)NC(=O)[C@H](CO)NC(=O)[C@H](Cc1c[nH]c2ccccc12)NC(=O)[C@H](Cc1cnc[nH]1)NC(=O)[C@@H]1CCC(=O)N1)C(=O)N[C@@H](CCCNC(=N)N)C(=O)N1CCC[C@H]1C(=O)NNC(N)=O [goserelin-acetate]
inactive: 1 nM 1.97% | 8.33 nM 1.03% | 100 nM 2.63% | 833.33 nM -0.57% | 10000 nM 5.2%

CC(C)c1ccc(C(=O)N=C(N)N)cc1S(C)(=O)=O [cariporide]
inactive: 1 nM 0.61% | 8.33 nM 4.56% | 100 nM 2.44% | 833.33 nM 1.5% | 10000 nM -0.17%

CO[C@H]1/C=C/O[C@@]2(C)Oc3c(C)c(O)c4c(O)c(c(/C=N/N5CCN(C6CCCC6)CC5)c(O)c4c3C2=O)NC(=O)/C(C)=C\C=C\[C@H](C)[C@H](O)[C@@H](C)[C@@H](O)[C@@H](C)[C@H](OC(C)=O)[C@@H]1C [rifapentine]
inactive: 1 nM -8.98% | 8.33 nM -0.78% | 100 nM -1.42% | 833.33 nM 1.06% | 10000 nM 1.47%

CSc1nc(NC2CCCC2)c([N+](=O)[O-])c(NC2CCCC2)n1
inactive: 1 nM -0.65% | 8.33 nM -0.38% | 100 nM 1.31% | 833.33 nM -0.4% | 10000 nM -0.11%

Oc1cc2c(cc1O)[C@@H]1c3ccc(O)c(O)c3OC[C@]1(O)C2 [hematoxylin]
inactive: 1 nM 1.9% | 8.33 nM 1.95% | 100 nM 0.48% | 833.33 nM 0.52% | 10000 nM 1.62%

C[C@@H](O)[C@H]1C(=O)N2C(C(=O)[O-])=C(SC3Cn4cnc[n+]4C3)[C@H](C)[C@H]12 (stereo not given in full) [biapenem]
inactive: 1 nM -2.15% | 8.33 nM -0.04% | 100 nM 0.1% | 833.33 nM 0.63% | 10000 nM -0.14%

c1ccc(Oc2cccnc2)cc1
inactive: 1 nM 2.35% | 8.33 nM 1.64% | 100 nM 1.02% | 833.33 nM 2.24% | 10000 nM 1.23%

CN1CCCN=C1/C=C/c1cccs1 [pyrantel-pamoate]
inactive: 1 nM 1.74% | 8.33 nM 1.39% | 100 nM 2.36% | 833.33 nM 0.63% | 10000 nM -3.05%

C=CCCCCCCCCC(=O)[O][Zn][O]C(=O)CCCCCCCCC=C [zinc-undecylenate]
inactive: 1 nM 0.73% | 8.33 nM 0.52% | 100 nM -0.83% | 833.33 nM 0.72% | 10000 nM 2.73%

CC(C)(C)c1cc(C(=O)/C(C#N)=N/Nc2cccc(Cl)c2)no1
inactive: 1 nM 1.62% | 8.33 nM -1.2% | 100 nM -0.43% | 833.33 nM 2.18% | 10000 nM 11.6%

CC(C)(C)c1ccc2cc(C#N)c(C#N)cc2c1
inactive: 1 nM 0.02% | 8.33 nM 1.71% | 100 nM -1.56% | 833.33 nM 0.05% | 10000 nM -3.93%
